Bioassay records (PubChem)
IP6K1 inh: blocks human inositol hexakisphosphate kinase 1. Q92551. IP6K1 kinase, ADP-Glo luminescence, 2 h; hits give low values. activity change, % (series mostly up to about 58 µM). actives 0.81% (n = 140,000); in the data active means activity change below about -25%
Target sequence (Q92551 whole entry, looked up): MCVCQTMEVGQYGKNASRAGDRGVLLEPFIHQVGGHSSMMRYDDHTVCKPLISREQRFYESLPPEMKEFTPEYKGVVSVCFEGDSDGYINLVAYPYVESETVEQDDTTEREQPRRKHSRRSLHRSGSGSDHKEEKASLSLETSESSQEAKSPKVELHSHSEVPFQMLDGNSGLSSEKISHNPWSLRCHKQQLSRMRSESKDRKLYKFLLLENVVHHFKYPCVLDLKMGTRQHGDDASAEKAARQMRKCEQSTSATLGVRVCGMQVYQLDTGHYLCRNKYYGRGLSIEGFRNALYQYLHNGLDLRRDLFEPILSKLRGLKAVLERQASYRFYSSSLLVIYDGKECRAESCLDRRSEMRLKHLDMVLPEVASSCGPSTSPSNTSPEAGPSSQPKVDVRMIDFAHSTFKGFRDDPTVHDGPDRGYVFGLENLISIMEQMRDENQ
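ADP-Glo luminescence measures ADP made by human IP6K1 during a 2 h RT reaction with ATP/IP6 (mix at 1.3 mM/130 uM); top library doses 57.5 and 19.1 uM final.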
SNCA expr inhib: SNCA gene expression inhibition; HEK-293 SNCA-luciferase knock-in, luminescence, 24 h; Potency, µM (series often up to 57.2 µM), inactives show at the top dose activity change, negative = inhibition, hits mostly inhibitors; actives 0.17% (n = 140,000); AID 1671194;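 further: potency means the concentration at half of the fitted maximal effect; plate controls were DMSO cells for no effect and cell-free wells for full effect; nearly all actives have a fitted effect of over 45% in size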
HEK293 viab: counter-screen for SNCA expression inhibitors: cell viability. HEK-293-SNCA-luc viability, GF-AFC fluorescence, 24 h. Potency, µM (titrated, usually from 57.1 µM), without a hit: at the highest dose activity change, negative = cytotoxicity, most hits filed as cytotoxic. actives 0.12% (n = 150,000);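 further: potency means the concentration at half of the fitted maximal effect; 0% = DMSO-treated cells and -100% = medium-only wells without cells; nearly all actives have a fitted effect of over 30% in size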
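Cytotoxicity counterscreen: after 24 h compound treatment of genome-edited SNCA-luciferase HEK-293 cells, live-cell protease substrate GF-AFC read by fluorescence after 30 min; activity scaled between DMSO (0%) and medium-only (-100%), curves Hill-fitted.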
GPT2 inhibitor: inhibitors of human GPT2 alanine aminotransferase | Q8TD30 | Recombinant GPT2, coupled pyruvate oxidase/HRP Amplex Red fluorescence | Potency, µM (top dose mostly 57.7 µM), for the others: at the top dose activity change, negative = inhibition, most hits filed as inhibitors | actives 0.25% (n = 100,000) | AID 1671188; further: potency means the concentration at half of the fitted maximal effect; nearly all actives have a fitted effect of over 60% in size
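Recombinant GPT2 (10ng/uL) with 250uM a-KG and 2mM L-alanine, 30 min at room temperature, in HEPES pH 7.5 buffer. Pyruvate detected by pyruvate oxidase/HRP/Amplex Red fluorescence after 30 min in the dark; AOA (50uM) as positive control.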
IP6K1 inh cnf: confirmation of human IP6K1 inhibitors. shares compounds with IP6K1 inh. actives 13% (n = 1,200). Potency, µM (titrated, usually from 49 µM), without a hit: at the top dose activity change, negative = inhibition, hits mostly inhibitors. recombinant IP6K1 kinase, ADP-Glo luminescence, 2 h; further: potency means the concentration at half of the fitted maximal effect; nearly all actives have a fitted effect of over 65% in size
Starred values were filed as active, the others as inactive; i = inactive; ? = inconclusive; nt = no result shown; ! = not active in a repeat; [ ] = remark or other dose. Compounds with a hit are over-represented: about 1.1% of the library has one in this group of screens. Unless noted, the call rests on the fitted dose curve; in most records, active means well fitted curve in the direction sought with a large enough effect; inconclusive means small, poorly fitted or top-dose-only effect, or another doubt; inactive means no such curve, though single readings can be large; an effect the other way counts as inactive or inconclusive. Unless noted, on the % scale 0 is the no-effect control and ±100 the full control effect.

SMILES	IP6K1 inh	SNCA expr inhib	HEK293 viab	GPT2 inhibitor	IP6K1 inh cnf
Cc1ccc(N2CC(NC(=O)c3ccco3)CC2=O)cc1C (stereo not given)	-25*	0%	-2%	nt	-10%
COc1ccc(C)cc1Nc1nc(-c2cccc(Cl)c2)c2c(n1)-c1ccccc1OC2	-14	21%	1%	nt	nt
Cc1nn(-c2ccccc2)c2c1C(C)N(C1CCN(C(=O)Cc3ccc(F)cc3)C1)C2=O (stereo not given)	0	nt	nt	nt	nt
COCc1cc(C)nc2sc3c(c12)NC(c1ccc(O)c(OC)c1)N(c1ccccc1)C3=O (stereo not given)	-7	73%	?	nt	nt
O=C(O)c1cc(-c2ccccc2CO)cc(S(=O)(=O)N2CCCCCC2)c1	-30*	2%	-2%	4%[11.5 µM]	-16%
CCCC(=O)c1cc(O)c(O)cc1O	-96*	30%	-14%	?	?
NC(=O)Cc1c[nH]c2ncc(-c3cccc(CO)c3)cc12	-27*	-4%[87.6 µM]	3%[87.6 µM]	i	?
CN1CCN(C(=O)Nc2cccc(Cl)c2)c2cccnc21	-32*	2%	-1%	nt	-9%
COc1ccc(-c2cc(C(=O)Oc3cccc(C)c3)c3ccccc3n2)cc1	-12	36%	0%	nt	nt
CCOC(=O)[C@@H]1[C@@H](O)C(=O)N(Cc2ccccc2)C12CCN(C(=O)c1ccc(C(C)(C)C)cc1)CC2	18	nt	nt	nt	nt
CN1C[C@@H](NC(=O)c2ccc3c(c2)OCO3)C[C@H]1c1nc(-c2ccc(Cl)cc2)no1	-2	-31%[87.6 µM]	?	0%[88.5 µM]	nt
O=c1cc(N2CCOCC2)nc2c3ccccc3ccn12	-10	nt	-8%	4%	nt
O=C(c1cnccn1)N1CCC2(CCN(Cc3ccccc3)CC2)CC1	nt	-9%	7%	nt	nt
COc1cccc(C(=O)NC2CCN(Cc3cccc(-c4ccc(F)cc4F)c3)CC2)c1	9	nt	nt	nt	nt
Oc1ccc(Nc2nc(-c3ccc(Cl)cc3)nc3ccccc23)cc1	-16	-14%	?	nt	nt
CC1=C(C(=O)Nc2ccc(C)cc2C)C(c2cccs2)n2nc(SCc3ccccc3Cl)nc2N1 (stereo not given)	-26*	18%	3%	nt	23%
COC(=O)c1cccnc1-n1c(=O)c2cccnc2n(CC(=O)Nc2ccccc2F)c1=O	-28*	-9%	-5%	nt	16%
COC(=O)CC1Oc2ccc(Cl)cc2-n2cc(-c3ccccc3)nc21 (stereo not given)	26	1%	4%	nt	nt
CC(=O)Nc1ccc(-n2c(CCC(=O)O)ccc2-c2ccc(Br)cc2)cc1	-41*	-8%	2%	nt	-8%
Cc1cc(Nc2nc(NC(C)c3ccc(F)cc3)c(C#N)cc2F)n[nH]1 (stereo not given)	nt	nt	nt	nt	-9%
Cc1ccc(Nc2ccnc(N3CCC(C(=O)NCC4CC4)CC3)n2)cc1	1	-5%	-7%[12.5 µM]	i	nt
Cc1ccc(-c2cccc(CN3CCCC3C(=O)NC3CC3)c2)cc1Cl (stereo not given)	11	nt	nt	nt	nt
O=C1CC(c2ccc(Cl)cc2)c2cc3c(cc2N1)OCCO3 (stereo not given)	-20	-13%	-15%	nt	nt
Cc1ccc(NC(=O)c2nc(S(C)(=O)=O)ncc2N(Cc2ccco2)Cc2ccco2)cc1C	-29*	-7%	8%	nt	-5%
O=C(CCCc1ccccc1)N1CCCC(CN2CCCC2)CC1 (stereo not given)	-9	75%	-23%	?	nt
SMILES	IP6K1 inh	SNCA expr inhib	HEK293 viab	GPT2 inhibitor	IP6K1 inh cnf
Cc1ccc(CNS(=O)(=O)c2c(C)nc3sc(C)cn3c2=O)cc1	-27*	0%	9%	nt	5%
Cn1nnnc1Sc1ncnc2scc(Br)c12	nt	nt	nt	nt	-15%
CO/N=C(\C(=O)N[C@@H]1C(=O)N2C(C(=O)O)=C(CSc3nc(=O)c(O)nn3C)CS[C@H]12)c1csc(N)n1	-79*	-7%[25.6 µM]	-18%[23.9 µM]	-3%	?
Cn1c(=O)c2c(n3c4ccccc4nc13)NC(=O)CC2c1ccccc1F (stereo not given)	-28*	19%	4%	nt	-20%
O=C(NCc1ccco1)c1cc(-c2ccccc2F)cc2c1OCCN2Cc1cccnc1	-30*	-2%	?	1%	?
COc1ccccc1N1CCN(C(=O)C(OC)c2ccccc2)CC1=O (stereo not given)	-26*	?	-1%	?	-16%
